From ChEMBL document CHEMBL3988442, “University of Dundee, Small-Polar-MMV Screening Library” (2021) come the findings set out here.

Assay [1] has as its target T1, Aspartate--tRNA(Asp/Asn) ligase (Mycobacterium tuberculosis (strain ATCC 25618 / H37Rv)) (UniProt P9WFW3). Further: in the data most compounds retested in dose-response had high values.
T1 sequence (whole entry): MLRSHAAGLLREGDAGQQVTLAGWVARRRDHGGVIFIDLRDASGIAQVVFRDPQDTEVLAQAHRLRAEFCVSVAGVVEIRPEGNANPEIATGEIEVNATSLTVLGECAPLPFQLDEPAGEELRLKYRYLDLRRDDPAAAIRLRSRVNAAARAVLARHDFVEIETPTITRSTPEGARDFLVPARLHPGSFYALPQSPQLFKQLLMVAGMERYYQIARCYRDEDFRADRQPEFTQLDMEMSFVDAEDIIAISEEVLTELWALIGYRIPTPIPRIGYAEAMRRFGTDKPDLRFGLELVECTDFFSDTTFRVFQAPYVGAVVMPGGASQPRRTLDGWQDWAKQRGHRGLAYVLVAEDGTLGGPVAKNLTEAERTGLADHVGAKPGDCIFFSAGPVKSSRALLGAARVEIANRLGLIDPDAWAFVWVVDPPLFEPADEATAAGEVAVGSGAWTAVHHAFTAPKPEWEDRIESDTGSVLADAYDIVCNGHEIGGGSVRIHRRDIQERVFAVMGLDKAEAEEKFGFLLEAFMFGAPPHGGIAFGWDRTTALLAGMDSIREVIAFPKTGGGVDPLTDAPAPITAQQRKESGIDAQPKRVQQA
As to the kind of experiment: Assay for Asp RNA synthetase-1 from Mycobacterium tuberculosis. In kind it is functional. Also on record: scale not given: direction of the effect not stated beside the values. The settings on record: 30 µM.

Assay [2] deals with Shiga toxin 2 (Escherichia coli O157:H7) (UniProt P09385+P09386). As to the kind of experiment: E. coli 0.157:H7 Shiga Toxin SOP - stx2 screening assay. More on the design: scale not given: direction of the effect not stated beside the values. Type of assay: functional. The following applies: 30 µM.

Take `CN(Cc1ccc(Cl)s1)C1CCCN(c2cccnn2)C1` (stereo not given): the figures for the Percent Effect in assay [1] and in assay [2] were 2.31% and -15%, respectively.
For `Cc1csc(CNC(=O)NCC(O)c2cccc(Cl)c2)n1` (stereo not given), in that order: 3.71% and -10.8%.
As for `CCCC(C)C(=O)NCc1cn2cc(Br)ccc2n1` (stereo not given), the Percent Effect in assay [1] is 1.41%; in assay [2] it was -63.8%.
With `Cc1ccc(C(=O)NC2CCN(Cc3noc(CC(C)C)n3)CC2)s1`, the Percent Effect in assay [1] is 7.55%; in assay [2], -63.2%.
The corresponding values for `CCC1=N[C@@]2(CC[C@@H]3CN(C(=O)NC(C)C)C[C@@H]32)C(=O)N1C` are -7.39% and 3.05%.
On to `COc1ccc(NC(C)=O)c(N2CCN(C(C)=O)CC2)n1`, for which the Percent Effect in assay [1] is 2.32%; in assay [2], -15.1%.
For `Cc1nc(CN2CCCCC2Cn2cncn2)nc2ccccc12` (stereo not given), in that order: 1.73% and -15.2%.
`COCCc1noc(CN2CCN(CC(O)c3ccccc3)CC2)n1` (stereo not given): the Percent Effect was -1.47% in assay [1] and 4.32% in assay [2].
For `Cc1nc(C)n(CC2CCCN(c3ncnc4c3CCC4)C2)n1` (stereo not given), in that order: 2.14% and 15.3%.
As to `CC(Cc1ccco1)NC(=O)Nc1cnn(CC(N)=O)c1` (stereo not given), the Percent Effect was 2.29% in assay [1] and -8.5% in assay [2].
As to `CC(=O)N1CCCN(C(=O)c2ccn(-c3cccc(Cl)c3)n2)CC1`, the Percent Effect in assay [1] is 3%; in assay [2], 5.49%.
For `CC(=O)N(Cc1noc(C2CC2)n1)C1CCN(Cc2ccncc2)C1` (stereo not given), the Percent Effect in assay [1] was 1.34%; in assay [2], -5.75%.
Turning to `CCS(=O)(=O)CCn1ccc(NC(=O)CCc2cccc(C)c2)n1`, the Percent Effect in assay [1] was 2.58%; in assay [2], -19.5%.
For the compound `Cn1c(CN2CCN(CC3CC3)CC2)nnc1C1CCC1`, the Percent Effect in assay [1] was 8.05%; in assay [2], -37.5%.
For `Cc1nn(C)c(C)c1NC(=O)CN1CCc2c(nc(C3CC3)n2C)C1`, in that order: -0.703% and -17.4%.
The corresponding values for `CC(=O)N1CC(=O)N(c2ccccc2)CC12CCN(Cc1nccs1)C2` (stereo not given) are 7.34% and -17.5%.
For `CC(=O)N1CCOCC2(CN(Cc3ccc(C)o3)CCO2)C1` (stereo not given), in that order: 1.57% and -4.76%.
As to `Cc1nc(C)n(CC2CCCN2Cc2nc3ccccc3nc2C)n1` (stereo not given), the values for the Percent Effect in assay [1] and in assay [2] were -11.8% and -7.98%, respectively.
For `CN1CCN(C(=O)c2ccc(=O)n(C)c2)Cc2ccccc21`, in that order: -5.51% and -29.2%.
The corresponding values for `CCN1C(=O)C(C)(C)c2cc(NC(=O)c3ccco3)ccc21` are 10.8% and -25.1%.
For `CCn1cnnc1C1CCN(C(=O)c2ccc(C(=O)OC)s2)CC1`, in that order: -7.04% and 7.28%.
As to `c1ccc(CCN2CCN(c3ccc4nncn4n3)CC2)nc1`, the Percent Effect in assay [1] was 1.58%; in assay [2], -28.9%.
As to `Cc1cc(C)c(CNC(=O)N(C)Cc2sccc2C)c(=O)[nH]1`, the Percent Effect worked out at 2.05% in assay [1] and 33.8% in assay [2].
For `O=S(=O)(CCNCc1cccc2c1OCCO2)N1CCOCC1`, in that order: -2.82% and -39%.
On to `CCn1ncnc1C(NC(=O)CC1CCN(C(C)C)CC1)C1CC1` (stereo not given), for which the Percent Effect in assay [1] is 1.82%; in assay [2] it was -13.7%.
For `Cc1cc(C)c(CNC(=O)N2CCCC2C(N)=O)c(=O)[nH]1` (stereo not given), in that order: -6.91% and -4.4%.
Turning to `CN(C)c1cc(C(=O)NCCc2nnc(-c3ccco3)[nH]2)ccn1`, the Percent Effect is -1.56% in assay [1] and -46.4% in assay [2].
For the compound `CCOc1cccc(C(=O)NCCC(=O)Nc2ccncc2)c1`, the Percent Effect was -3.32% in assay [1] and -80.5% in assay [2].
The corresponding values for `COCCN1C[C@@H]2CN(C(=O)[C@H]3CCCO3)C[C@@H]2C1=O` are -1.41% and -16.3%.
The corresponding values for `CCCNC(=O)C(C)n1cc(Br)cn1` (stereo not given) are 5.47% and -46.7%.
The corresponding values for `O=C(Nc1nnc(C2CC2)s1)NC1CCN(Cc2ccccc2)C1` (stereo not given) are -0.344% and -174%.
For the compound `COCCO[C@@H]1CCN(C(=O)c2ccc(C)o2)[C@@H]1Cc1cccnc1`, the values for the Percent Effect in assay [1] and in assay [2] were -0.436% and -14.3%, respectively.
The corresponding values for `COc1ccc(S(=O)(=O)N2CCC(S(C)(=O)=O)CC2)cc1C` are 1.12% and -1.05%.
For `O=C(C1CCC1)N1CCCC1c1nnc2n1CCCCC2` (stereo not given), in that order: -0.296% and -16%.
For `O=C(C1CCOCC1)N1CCc2ncnc(-c3ccc(F)cc3)c2CC1`, in that order: -1.43% and -14%.
`COc1ccc(-c2nc(CN3CCN(CCO)CC3)co2)cc1`: the results for the Percent Effect in assay [1] and in assay [2] were -0.607% and -96.9%, respectively.
For `Cc1cccc(-n2cc(C(=O)N3CCCC(n4ccnc4)C3)nn2)c1` (stereo not given), in that order: 1.58% and 7.71%.
The corresponding values for `CN(C)c1cc(CNC(=O)Nc2ccc(F)cc2)ccn1` are 3.3% and -156%.
Turning to `CCn1cc(CN(C)S(=O)(=O)c2cnn(CC)c2C)c(C)n1`, the Percent Effect in assay [1] was -3.81%; in assay [2], 3.32%.
Take `COc1cc(N2C[C@@H]3COC[C@]3(COCc3cccc(C)n3)C2)ncn1`: the Percent Effect is -0.107% in assay [1] and -2.46% in assay [2].
For `Cc1nn(C)c(C)c1CC(=O)N1CCC(N(C)c2cccnn2)CC1`, in that order: -4.15% and 27.2%.
As to `Cc1cnn(CC2CCCN2C(=O)c2ccc3nnc(C)n3c2)c1` (stereo not given), the Percent Effect in assay [1] is 0.189%; in assay [2], -37.5%.
With `Cc1ccc2c(n1)N(CCn1cccn1)CCN(C(=O)CC1CC1)C2`, the Percent Effect was -3.03% in assay [1] and 2.2% in assay [2].
For the compound `Cc1nnc(C(C)N2CCN(Cc3ccc(C#N)cc3)CC2)o1` (stereo not given), the Percent Effect in assay [1] was -2.07%; in assay [2] it was 20%.
Take `COCC1c2c(cnn2CC2CC2)CCN1Cc1cccs1` (stereo not given): the Percent Effect in assay [1] is -0.524%; in assay [2], 0.46%.
The corresponding values for `COC[C@@]12CC[C@@H](N3CCOCC3)C[C@H]1CCN(c1ncccn1)C2` are -4.45% and 17.6%.
The corresponding values for `O=C(NCCCOCC1CCCO1)c1cccnc1N1CCCC1` (stereo not given) are -1.51% and -14.1%.
The corresponding values for `FC1(F)CCN(Cc2ccncc2)CC12CCN(Cc1ccccn1)C2` (stereo not given) are 4.66% and -2.47%.
On to `Cc1nc(CN2CCN(CC(=O)Nc3c(C)cccc3C)CC2)no1`, for which the Percent Effect in assay [1] was -3.29%; in assay [2], -6.23%.
The corresponding values for `Cc1cnn(C2CCCN(C(=O)c3cccc(Cn4ccnc4)c3)C2)c1` (stereo not given) are 0.538% and -30.9%.
